Records with an inconclusive call do not appear. Active and inactive are the calls of the source. How the source made its calls, unless noted: active means hit-call score of the fitted dose curve at least 0.9, where 1 is the maximum; inactive means score below 0.9.
Legend:
[1] = read-out: Tissue Factor, F3 (gene 2152); assay: BSK_LPS_TissueFactor: BioMAP Diversity Plus: LPS Assay for Tissue Factor Biomarker Activity (AID 2283084); settings: primary human HUVEC with PBMC; actives raise or lower the signal
Method in brief: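 Read-out: CD142 ELISA, 24 h. System: LPS-driven human endothelial/PBMC co-culture. Analysis: up- or down-signal fitted against DMSO.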

[2] = read-out: Tumor necrosis factor (Homo sapiens) (UniProt P01375); assay: BSK_LPS_TNFa: BioMAP Diversity Plus: LPS Assay for Tumour Necrosis Factor alpha (TNFa) Biomarker Activity (AID 2283085); settings: primary human HUVEC with PBMC; actives raise or lower the signal
Method in brief: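 Primary human vascular co-culture of HUVEC and PBMC; TNFa ELISA 24 h after treatment, analysed as increase or decrease relative to DMSO control.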

[3] = read-out: Vascular cell adhesion molecule 1 (VCAM1), VCAM1 (gene 7412); assay: BSK_LPS_VCAM1: BioMAP Diversity Plus: LPS Assay for Vascular cell adhesion molecule 1 (VCAM1) Biomarker Activity (AID 2283086); settings: primary human HUVEC with PBMC; actives raise or lower the signal
Method in brief: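 Primary human vascular co-culture (umbilical vein endothelium plus PBMC) stimulated with LPS received chemical; 24 h later VCAM-1 was read by ELISA. Overt cytotoxicity was assessed by sulforhodamine B staining of parallel cultures at the same time point.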

CD38, CD38 (gene 952) = assay: BSK_SAg_CD38: BioMAP Diversity Plus: SAg Assay for CD38 Biomarker Activity (AID 2283087); settings: primary human HUVEC with PBMC; actives raise or lower the signal
Method in brief: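 Fluorescence ELISA of cell-surface CD38 served as the read-out, with either increase or decrease fitted against DMSO controls. Cells were a human umbilical vein endothelium plus PBMC co-culture under SEB/TSST-1 stimulation, measured 24 h after dosing.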

[4] = read-out: Monocyte Chemoattractant Protein-1 (MCP1), CCL2 (gene 6347); assay: BSK_SAg_MCP1: BioMAP Diversity Plus: SAg Assay for Monocyte Chemoattractant Protein-1 (MCP1) Biomarker Activity (AID 2283090); settings: primary human HUVEC with PBMC; actives raise or lower the signal
Method in brief: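 MCP-1 levels in the endothelial–PBMC SAg co-culture were quantified by ELISA at 24 h post-dosing; both increases and decreases versus DMSO scored. Cytotoxicity monitored by SRB total protein in parallel cultures.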

[5] = read-out: E-selectin (Homo sapiens) (UniProt P16581); assay: BSK_SAg_Eselectin: BioMAP Diversity Plus: SAg Assay for Eselectin Biomarker Activity (AID 2283091); settings: primary human HUVEC with PBMC; actives raise or lower the signal
Method in brief: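 Endpoint values derive from bidirectional fitting relative to DMSO, using ELISA-measured E-selectin in a human vascular co-culture (umbilical vein endothelium plus PBMC) sampled 24 h after dosing.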

[6] = read-out: Monokine induced gamma interferon (MIG), CXCL9 (gene 4283); assay: BSK_SAg_MIG: BioMAP Diversity Plus: SAg Assay for Monokine induced gamma interferon (MIG) Biomarker Activity (AID 2283092); settings: primary human HUVEC with PBMC; actives raise or lower the signal
Method in brief: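 Values reflect bidirectional fitting of ELISA-measured MIG against DMSO vehicle, taken 24 h after dosing of a co-culture of human umbilical vein endothelial cells and peripheral blood mononuclear cells.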

[7] = BSK_SAg_PBMCCytotoxicity: PBMC Cytotoxicity Assessment in the BioMAP Diversity Plus: SAg Assay (AID 2283093); settings: primary human HUVEC with PBMC;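 further: PBMC viability measured as Alamar Blue reduction fluorescence at 546/580 nm; fitted both ways against DMSO so a hit may be loss or gain of signal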;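 on AC50: PBMC superantigen activated with SEB plus TSST-1 one hour after compound addition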
Method in brief: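 Human umbilical vein endothelial cells co-cultured with PBMC; PBMC (75,000/well) pre-treated with compound 1 h, then activated with SEB and TSST-1 (20 ng/mL final each) for 90 h. Alamar Blue added 6 h, fluorescence 546/580 nm; bidirectional fit versus DMSO.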

[8] = BSK_SAg_Proliferation: Cell Proliferation Assessment in the BioMAP Diversity Plus: SAg Assay (AID 2283095); settings: primary human HUVEC with PBMC;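 further: relative cell number as total protein by SRB absorbance in sub-confluent culture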
Method in brief: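 Readout is SRB-stained protein (560 nm) in a primary human HUVEC and PBMC co-culture; sub-confluent cultures are read at 96 h. Activity is fitted bidirectionally using DMSO as baseline.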

[9] = BSK_SAg_SRB: Viability Assessment in the BioMAP Diversity Plus: SAg Assay (AID 2283096); settings: primary human HUVEC with PBMC;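 further: cells read one day after compound addition; hits may be either gain or loss of signal compared with DMSO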
Method in brief: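 Endothelial/PBMC primary human co-culture; compound 24 h; fix 10% TCA, stain 0.1% SRB, A560; protein content as cytotoxicity proxy; bidirectional curve fit, DMSO = baseline.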

[10] = molecular target: human CYP2D6, CYP2D6 (gene 1565) (UniProt P10635); assay: NVS_ADME_hCYP2D6: NovaScreen (NVS) CYP450-related Enzyme Activity (ADME) Assay for human CYP2D6 (AID 2283107; active means hit-call score of the fitted dose curve at least 0.9, where 1 is the maximum)
Method in brief: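 Biochemical fluorescence assay, insect-cell-derived enzyme. Read at 1 h; inhibition taken from loss of signal against acetonitrile. Screened at 10 uM in duplicate, with concentration series for actives.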

CD40, CD40 (gene 958) = assay: BSK_SAg_CD40: BioMAP Diversity Plus: SAg Assay for CD40 Biomarker Activity (AID 2283088); settings: primary human HUVEC with PBMC; actives raise or lower the signal
Method in brief: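 Endpoint derived by fitting increases or decreases versus DMSO controls. CD40 is detected by fluorescence ELISA in a human vascular co-culture of endothelium and PBMC at 24 h.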

[11] = read-out: Interleukin-8 (IL8), CXCL8 (gene 3576); assay: BSK_SAg_IL8: BioMAP Diversity Plus: SAg Assay for Interleukin-8 (IL8) Biomarker Activity (AID 2283094); settings: primary human HUVEC with PBMC; actives raise or lower the signal
Method in brief: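 In this co-culture of human umbilical vein endothelium with peripheral blood mononuclear cells, IL-8 is assayed by ELISA at 24 h. DMSO serves as baseline for bidirectional curve fitting.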

[12] = molecular target: Cytochrome P450 3A4 (Homo sapiens) (UniProt P08684); assay: NVS_ADME_hCYP3A4: NovaScreen (NVS) CYP450-related Enzyme Activity (ADME) Assay for human CYP3A4 (AID 2283110; active means hit-call score of the fitted dose curve at least 0.9, where 1 is the maximum)
Method in brief: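 Cell-free assay using insect-cell-expressed human CYP3A4 with a fluorogenic substrate; fluorescence intensity was read 0.33 hour after dosing. Loss of signal relative to acetonitrile vehicle indicated inhibition. Primary single-concentration screen at 10 uM, in duplicate, then concentration series.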

[13] = molecular target: human CYP2A6, CYP2A6 (gene 1548) (UniProt P11509); assay: NVS_ADME_hCYP2A6: NovaScreen (NVS) CYP450-related Enzyme Activity (ADME) Assay for human CYP2A6 (AID 2283099; active means hit-call score of the fitted dose curve at least 0.9, where 1 is the maximum)
Method in brief: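 Loss of fluorescence signal relative to acetonitrile vehicle reported CYP2A6 inhibition in a cell-free system using insect-cell-derived enzyme. Readings were taken at 0.5 h; top concentration in follow-up dose series was 20 uM.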

Chain of Tumor necrosis factor (Homo sapiens) (P01375 whole entry, looked up): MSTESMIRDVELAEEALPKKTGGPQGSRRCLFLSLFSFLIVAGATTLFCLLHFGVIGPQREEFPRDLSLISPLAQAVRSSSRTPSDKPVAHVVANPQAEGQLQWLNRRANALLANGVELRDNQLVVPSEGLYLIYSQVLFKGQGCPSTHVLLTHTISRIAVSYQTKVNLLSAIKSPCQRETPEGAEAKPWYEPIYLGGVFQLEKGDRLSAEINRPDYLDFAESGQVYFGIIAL
Chain of E-selectin (Homo sapiens) (P16581 whole entry, looked up): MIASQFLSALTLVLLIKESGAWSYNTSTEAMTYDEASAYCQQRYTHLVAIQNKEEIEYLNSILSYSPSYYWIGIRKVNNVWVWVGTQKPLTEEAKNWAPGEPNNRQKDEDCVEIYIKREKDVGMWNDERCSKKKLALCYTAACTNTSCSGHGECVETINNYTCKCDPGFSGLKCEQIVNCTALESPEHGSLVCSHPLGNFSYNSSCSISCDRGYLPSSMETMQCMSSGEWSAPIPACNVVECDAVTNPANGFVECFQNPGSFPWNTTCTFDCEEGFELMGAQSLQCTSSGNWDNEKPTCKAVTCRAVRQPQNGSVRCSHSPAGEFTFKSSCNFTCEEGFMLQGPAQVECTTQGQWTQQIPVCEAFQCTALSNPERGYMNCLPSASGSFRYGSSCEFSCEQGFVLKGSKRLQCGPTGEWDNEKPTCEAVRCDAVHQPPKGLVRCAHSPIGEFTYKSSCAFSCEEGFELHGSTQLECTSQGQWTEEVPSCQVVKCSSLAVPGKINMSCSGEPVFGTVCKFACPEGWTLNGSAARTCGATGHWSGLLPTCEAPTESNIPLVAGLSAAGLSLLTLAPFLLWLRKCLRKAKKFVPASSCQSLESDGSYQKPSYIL
Chain of human CYP2D6, CYP2D6 (gene 1565) (P10635 whole entry, looked up): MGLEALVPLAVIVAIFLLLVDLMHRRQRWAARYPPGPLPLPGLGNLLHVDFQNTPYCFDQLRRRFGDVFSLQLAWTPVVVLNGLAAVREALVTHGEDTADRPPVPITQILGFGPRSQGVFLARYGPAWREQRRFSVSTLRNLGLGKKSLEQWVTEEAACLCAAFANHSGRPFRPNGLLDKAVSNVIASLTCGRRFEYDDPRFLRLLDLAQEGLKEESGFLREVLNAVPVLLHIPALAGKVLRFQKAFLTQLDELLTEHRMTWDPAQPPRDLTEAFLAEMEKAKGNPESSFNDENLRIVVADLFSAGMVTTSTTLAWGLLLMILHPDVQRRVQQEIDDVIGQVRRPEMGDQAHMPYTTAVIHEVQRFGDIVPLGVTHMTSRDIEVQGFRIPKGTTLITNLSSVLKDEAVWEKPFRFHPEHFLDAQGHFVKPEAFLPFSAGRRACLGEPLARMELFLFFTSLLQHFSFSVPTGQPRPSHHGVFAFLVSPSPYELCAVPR
Chain of human CYP2A6, CYP2A6 (gene 1548) (P11509 whole entry, looked up): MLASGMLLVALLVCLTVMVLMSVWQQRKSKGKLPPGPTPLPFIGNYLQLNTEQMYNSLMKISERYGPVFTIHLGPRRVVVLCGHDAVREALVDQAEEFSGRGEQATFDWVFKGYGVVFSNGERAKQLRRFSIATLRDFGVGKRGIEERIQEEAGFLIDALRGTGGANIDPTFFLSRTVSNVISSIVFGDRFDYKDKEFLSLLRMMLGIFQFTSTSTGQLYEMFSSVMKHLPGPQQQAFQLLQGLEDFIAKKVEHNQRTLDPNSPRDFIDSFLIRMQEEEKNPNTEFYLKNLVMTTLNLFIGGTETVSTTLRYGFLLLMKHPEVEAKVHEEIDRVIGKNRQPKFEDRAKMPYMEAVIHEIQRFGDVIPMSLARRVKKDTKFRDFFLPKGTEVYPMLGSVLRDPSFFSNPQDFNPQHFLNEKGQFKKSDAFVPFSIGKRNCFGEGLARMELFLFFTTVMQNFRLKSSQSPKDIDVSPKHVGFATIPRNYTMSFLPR
Chain of Cytochrome P450 3A4 (Homo sapiens) (P08684 whole entry, looked up): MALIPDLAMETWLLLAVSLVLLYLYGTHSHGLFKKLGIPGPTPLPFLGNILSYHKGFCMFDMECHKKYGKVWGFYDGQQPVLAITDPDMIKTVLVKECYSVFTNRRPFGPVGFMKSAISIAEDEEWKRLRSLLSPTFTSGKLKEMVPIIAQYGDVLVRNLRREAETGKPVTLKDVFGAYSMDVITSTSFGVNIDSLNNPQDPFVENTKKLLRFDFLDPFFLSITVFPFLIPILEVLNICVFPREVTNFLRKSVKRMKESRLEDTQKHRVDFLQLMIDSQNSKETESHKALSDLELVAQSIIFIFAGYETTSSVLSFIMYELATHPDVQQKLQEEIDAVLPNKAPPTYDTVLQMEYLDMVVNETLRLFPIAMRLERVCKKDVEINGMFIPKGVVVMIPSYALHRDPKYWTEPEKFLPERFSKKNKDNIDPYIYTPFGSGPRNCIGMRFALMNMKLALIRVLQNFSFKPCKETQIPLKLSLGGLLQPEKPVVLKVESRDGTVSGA

CCCCCCCCCCCC[N+](C)(C)C
AC50 [1]: 32.4 µM (active) | AC50 [2]: 31.7 µM (active) | AC50 [3]: 25.7 µM (active) | AC50 (CD38, CD38 (gene 952)): 17.4 µM (active) | AC50 [4]: 18.4 µM (active) | AC50 [5]: 32.2 µM (active) | AC50 [6]: 29.4 µM (active) | AC50 [7]: 20 µM (active) | AC50 [8]: 6.09 µM (active) | AC50 [9]: 25.8 µM (active) | AC50 [10]: 7.58 µM (active)

CC(O)CC(C)(C)O (configuration not stated)
outcome [1]: inactive | outcome [2]: inactive | outcome [3]: inactive | outcome (CD38, CD38 (gene 952)): inactive | outcome (CD40, CD40 (gene 958)): inactive | outcome [4]: inactive | outcome [5]: inactive | outcome [6]: inactive | outcome [7]: inactive | outcome [11]: inactive | outcome [8]: inactive | outcome [9]: inactive

O=C(Nc1ccc(Cl)cc1)Nc1ccc(Cl)c(Cl)c1
AC50 [1]: 2.26 µM (active) | AC50 [2]: 3.23 µM (active) | AC50 [3]: 3.92 µM (active) | AC50 (CD38, CD38 (gene 952)): 2.11 µM (active) | AC50 (CD40, CD40 (gene 958)): 3.04 µM (active) | AC50 [4]: 3.32 µM (active) | AC50 [5]: 2.6 µM (active) | AC50 [6]: 2.11 µM (active) | AC50 [7]: 2.72 µM (active) | AC50 [11]: 2.29 µM (active) | AC50 [8]: 1.79 µM (active) | AC50 [9]: 2.28 µM (active)

Cc1ccc2oc(CN(Cc3ccccc3)C(=O)Nc3c(F)cc(F)cc3F)c(-c3ccc(Cl)cc3)c2c1
outcome [1]: inactive | outcome [2]: inactive | outcome [3]: inactive | outcome (CD38, CD38 (gene 952)): inactive | outcome (CD40, CD40 (gene 958)): inactive | outcome [4]: inactive | outcome [5]: inactive | outcome [6]: inactive | outcome [7]: inactive | outcome [11]: inactive | AC50 [8]: 6.03 µM (active) | outcome [9]: inactive

CN(C)C(=O)C1(N2CCCCC2)CCN(CC[C@@]2(c3ccc(Cl)c(Cl)c3)CN(C(=O)c3ccccc3)CCO2)CC1
AC50 [1]: 31.2 µM (active) | AC50 [2]: 35.4 µM (active) | AC50 [3]: 26.6 µM (active) | AC50 (CD38, CD38 (gene 952)): 21.3 µM (active) | AC50 (CD40, CD40 (gene 958)): 18.9 µM (active) | AC50 [4]: 22.2 µM (active) | AC50 [5]: 28.3 µM (active) | AC50 [6]: 31.7 µM (active) | AC50 [7]: 15.4 µM (active) | AC50 [11]: 12 µM (active) | AC50 [8]: 5.91 µM (active) | AC50 [9]: 14 µM (active) | AC50 [10]: 4.97 µM (active) | AC50 [12]: 0.586 µM (active)

O=C(O)Cn1c(=O)n(Cc2ccc(Br)cc2F)c(=O)c2ccc(Cl)cc21
outcome [1]: inactive | AC50 [2]: 1.07 µM (active) | outcome [3]: inactive | outcome (CD38, CD38 (gene 952)): inactive | outcome (CD40, CD40 (gene 958)): inactive | outcome [4]: inactive | outcome [5]: inactive | outcome [6]: inactive | outcome [7]: inactive | outcome [11]: inactive | outcome [8]: inactive | outcome [9]: inactive

Oc1ccccc1
outcome [1]: inactive | outcome [2]: inactive | outcome [3]: inactive | outcome (CD38, CD38 (gene 952)): inactive | outcome (CD40, CD40 (gene 958)): inactive | outcome [4]: inactive | outcome [5]: inactive | outcome [6]: inactive | outcome [7]: inactive | outcome [11]: inactive | outcome [8]: inactive | outcome [9]: inactive | outcome [13]: inactive

CCCCOC(=O)CC(CC(=O)OCCCC)(OC(C)=O)C(=O)OCCCC
outcome [1]: inactive | outcome [2]: inactive | outcome [3]: inactive | outcome (CD38, CD38 (gene 952)): inactive | outcome (CD40, CD40 (gene 958)): inactive | outcome [4]: inactive | outcome [5]: inactive | outcome [6]: inactive | outcome [7]: inactive | outcome [11]: inactive | outcome [8]: inactive | outcome [9]: inactive

CCCCCCCCN(C)CCCCCCCC
outcome [1]: inactive | outcome [2]: inactive | outcome [3]: inactive | outcome (CD38, CD38 (gene 952)): inactive | outcome (CD40, CD40 (gene 958)): inactive | outcome [4]: inactive | outcome [5]: inactive | outcome [6]: inactive | outcome [7]: inactive | outcome [11]: inactive | outcome [8]: inactive | outcome [9]: inactive

CCCCCCCC[Si](OCC)(OCC)OCC
outcome [1]: inactive | outcome [2]: inactive | AC50 [3]: 30.1 µM (active) | AC50 (CD38, CD38 (gene 952)): 20 µM (active) | outcome (CD40, CD40 (gene 958)): inactive | outcome [4]: inactive | AC50 [5]: 20.7 µM (active) | outcome [6]: inactive | AC50 [7]: 18.7 µM (active) | outcome [11]: inactive | outcome [8]: inactive | AC50 [9]: 31.7 µM (active)

Reference: PubChem BioAssay (EPA / NIEHS)
